Here are results for 13 molecules from PubChem BioAssay (Tox21).

Assay [1] can be described thus: Human pregnane X receptor (PXR) small molecule agonists, qHTS cell viability counter screen (AID 1346977). Also: nearly all actives have a fitted effect of over 50% in size. Also: potency is read from the fitted curve at half-maximal effect. The method in brief: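 Same-well viability read: CellTiter-Fluor added after 23 hr compound exposure, fluorescence measured 1 hr later. Cells were PXR-Luc HepG2 seeded at 2,000/well in 5% charcoal-stripped FBS medium, rested 5 hr before dosing at 37 C.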
(In general: qHTS replaces the single test concentration by a dilution series.)

Assay [2] is described as follows: Caspase-3/7 induction in HepG2 cells by small molecules, qHTS assay (AID 1346978). Also: nearly all actives have a fitted effect of over 15% in size. The method in brief:
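Wild-type HepG2 cells (2,000/well) were settled 5 h at 37 C, 5% CO2, then exposed to compounds in DMSO for 17 h. Caspase-3/7 activity was read by luminescence 30 min after adding Caspase-Glo 3/7 reagent at room temperature.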

The nature of assay [3]: Caspase-3/7 induction in CHO-K1 cells by small molecules, qHTS cell viability counter screen (AID 1346979). Also: nearly all actives have a fitted effect of over 35% in size. Put shortly: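 Cytotoxicity counter screen: CellTiter-Fluor added to compound-treated wild-type CHO-K1 cells at 16 h (37C, 5% CO2), fluorescence measured 1 h later; same wells as caspase-3/7 measurement.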
Assay [4] is described as follows: Caspase-3/7 induction in HepG2 cells by small molecules, qHTS cell viability counter screen (AID 1346981). Also: series mostly up to about 92 µM; nearly all actives have a fitted effect of over 30% in size. The method in brief:
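Cell viability is measured as a cytotoxicity counter screen alongside the Caspase-Glo 3/7 readout in identical wells. Wild-type HepG2 cells are treated with test compounds for 16 hr at 37 C before CellTiter-Fluor addition and a 1-hr incubation.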

Assay [5] deals with Nuclear receptor subfamily 1 group I member 2 (Homo sapiens) (UniProt O75469). Briefly: Human pregnane X receptor (PXR) small molecule agonists, qHTS assay (AID 1346982). Also: nearly all actives have a fitted effect of over 35% in size. Also: potency is read from the fitted curve at half-maximal effect. Put shortly:
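Cells: HepG2 stably carrying PXR-Luc. Medium held 5% charcoal-stripped FBS. Compounds in DMSO added after 5 hr plating, incubated 24 hr, then luminescence quantified with ONE-Glo.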

For assay [6], the target named is Cytochrome P450 2D6 (Homo sapiens) (UniProt P10635). Briefly: Cytochrome P450 Family 2 Subfamily D Member 6 (CYP2D6) small molecule antagonists: luciferase reporter qHTS assay (AID 1671196). Also: nearly all actives have a fitted effect of over 50% in size. Also: potency is read from the fitted curve at half-maximal effect. The method in brief: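 Enzyme and proluciferin substrate were first combined with test chemical for 10 min at room temperature. Adding NADPH regeneration solution started a 1 h reaction, stopped with luciferin detection reagent and read by luminescence 20 min later.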
Cytochrome P450 2D6 (Homo sapiens), sequence (P10635 whole entry, looked up): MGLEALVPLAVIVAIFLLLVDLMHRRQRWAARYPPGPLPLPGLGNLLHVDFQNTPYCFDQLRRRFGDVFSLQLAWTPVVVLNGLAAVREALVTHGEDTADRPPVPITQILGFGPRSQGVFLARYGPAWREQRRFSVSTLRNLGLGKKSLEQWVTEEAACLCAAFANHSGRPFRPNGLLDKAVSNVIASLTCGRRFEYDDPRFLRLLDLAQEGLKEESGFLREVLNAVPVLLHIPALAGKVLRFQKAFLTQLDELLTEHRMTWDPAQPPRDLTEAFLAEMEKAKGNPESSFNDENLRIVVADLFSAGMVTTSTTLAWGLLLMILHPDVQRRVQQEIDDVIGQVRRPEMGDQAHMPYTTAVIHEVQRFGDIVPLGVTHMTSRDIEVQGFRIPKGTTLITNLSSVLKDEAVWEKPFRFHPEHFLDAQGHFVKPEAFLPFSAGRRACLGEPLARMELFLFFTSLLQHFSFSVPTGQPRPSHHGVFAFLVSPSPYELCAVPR
A general note: In a reporter assay the amount or activity of a reporter protein is the signal.

Assay [7] addresses Cytochrome P450 2C19 (Homo sapiens) (UniProt P33261). As to the kind of experiment: Cytochrome P450 Family 2 Subfamily C Member 19 (CYP2C19) small molecule antagonists: luciferase reporter qHTS assay (AID 1671197). Also: nearly all actives have a fitted effect of over 65% in size. Also: potency is read from the fitted curve at half-maximal effect. The method in brief: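 First, compounds are pinned into enzyme-substrate mix and held 10 min at room temperature. Second, NADPH regeneration solution is added and plates incubate 1 h at 37C. Third, detection reagent is added and luminescence read after 20 min.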

For assay [8], the target named is Cytochrome P450 2C9 (Homo sapiens) (UniProt P11712). As to the kind of experiment: Cytochrome P450 Family 2 Subfamily C Member 9 (CYP2C9) small molecule antagonists: luciferase reporter qHTS assay (AID 1671198). Also: series mostly up to about 120 µM; nearly all actives have a fitted effect of over 50% in size. Put shortly:
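CYP2C9 activity was measured with a P450-Glo proluciferin substrate. Enzyme–substrate mix was held with compound for 10 min at room temperature, then NADPH regeneration solution was added for 1 h at 37C. Luciferin product was read as luminescence.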

The target in assay [9] is Cytochrome P450 1A2 (Homo sapiens) (UniProt P05177). Briefly: Cytochrome P450 Family 1 Subfamily A Member 2 (CYP1A2) small molecule antagonists: luciferase reporter qHTS assay (AID 1671199). Also: nearly all actives have a fitted effect of over 50% in size. Also: potency is read from the fitted curve at half-maximal effect. Put shortly: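 Compounds were incubated with CYP1A2 and a luminogenic proluciferin substrate for 10 min at room temperature before the reaction was started with NADPH regeneration solution. After 1 h, detection reagent was added and light output, proportional to CYP activity, was recorded.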
Cytochrome P450 1A2 (Homo sapiens), sequence (P05177 whole entry, looked up): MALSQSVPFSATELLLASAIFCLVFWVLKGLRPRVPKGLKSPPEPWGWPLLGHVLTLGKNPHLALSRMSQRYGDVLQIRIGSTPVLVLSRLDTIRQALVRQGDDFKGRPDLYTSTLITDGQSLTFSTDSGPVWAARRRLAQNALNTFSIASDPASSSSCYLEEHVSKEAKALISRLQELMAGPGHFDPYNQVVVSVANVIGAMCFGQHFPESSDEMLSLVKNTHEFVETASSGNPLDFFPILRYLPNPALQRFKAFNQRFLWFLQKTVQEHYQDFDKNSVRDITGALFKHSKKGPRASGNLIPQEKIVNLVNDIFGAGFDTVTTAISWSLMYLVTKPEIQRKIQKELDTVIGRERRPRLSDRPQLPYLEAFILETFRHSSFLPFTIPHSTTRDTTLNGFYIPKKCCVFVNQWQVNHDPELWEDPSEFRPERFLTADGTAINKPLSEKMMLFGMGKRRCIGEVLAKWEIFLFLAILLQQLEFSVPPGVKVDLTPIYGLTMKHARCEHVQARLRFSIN

Assay [10] has as its target Voltage-gated inwardly rectifying potassium channel KCNH2 (Homo sapiens) (UniProt Q12809). Briefly: Human Ether-a-go-go-Related Gene (hERG) channel small molecule antagonists: fluorescence cell-based qHTS assay (AID 1671200). Also: nearly all actives have a fitted effect of over 50% in size. Also: potency is read from the fitted curve at half-maximal effect. Put shortly: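 Thallium flux as potassium surrogate: FluxOR II dye loaded 1 h at room temperature into hERG-expressing U2OS cells, then stimulus buffer added after 10 min. Kinetic 480 nm excitation/540 nm emission read, 2 min.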

Assay [11] has as its target Cytochrome P450 3A4 (Homo sapiens) (UniProt P08684). Briefly: Cytochrome P450 Family 3 Subfamily A Member 4 (CYP3A4) small molecule antagonists: luciferase reporter qHTS assay (AID 1671201). The method in brief:
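Recombinant human CYP3A4 converts a proluciferin substrate to luciferin over 1 h at room temperature after NADPH regeneration solution is added (compound preincubated 10 min); detection reagent stops reaction, luminescence read 20 min later as relative units.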

Assay [12] is described as follows: Caspase-3/7 induction in CHO-K1 cells by small molecules, qHTS assay (AID 1346980). Also: nearly all actives have a fitted effect of over 15% in size. Put shortly:
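Wild-type cells were seeded at 1,500 per well and settled 5 hr at 37 C, 5% CO2, then exposed to DMSO-dissolved compounds for 17 hr. Caspase-Glo 3/7 reagent was added, and luminescence was read after 30min at room temperature.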

The target in assay [13] is Nuclear receptor subfamily 1 group I member 2 (Rattus norvegicus) (UniProt Q9R1A7). As to the kind of experiment: Rat pregnane X receptor (rPXR) activation by small molecules, qHTS assay (AID 1346983). Also: nearly all actives have a fitted effect of over 20% in size. Also: potency is read from the fitted curve at half-maximal effect. Conditions: rPXR luciferase reporter cells, One-Glo luminescence, 24 h; max activation: active compounds read high. The method in brief:
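Cell-based rPXR luciferase reporter assay, 2,000 cells per well, rested 5hr at 37 C before compound addition in DMSO, then 24 hr at 37 C. One-Glo reagent was added and luminescence read after 30 min at room temperature.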

The target of assay [14] is Nuclear receptor subfamily 1 group I member 2 (Homo sapiens) (UniProt O75469). Briefly: CYP3A4 induction through human pregnane X receptor (PXR) by small molecules, qHTS assay (AID 1346984). Also: nearly all actives have a fitted effect of over 40% in size. Also: potency is read from the fitted curve at half-maximal effect. Put shortly: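 Quantitative HTS in DPX-2 cells, i.e. HepG2 transfected with PXR response element and CYP3A4-promoter luciferase. Compounds in DMSO incubated 24hr at 37C; then P450-Glo CYP3A4 substrate, 3uM final, 3hr; One-Glo luminescence.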
Nuclear receptor subfamily 1 group I member 2 (Homo sapiens), sequence (O75469 whole entry, looked up): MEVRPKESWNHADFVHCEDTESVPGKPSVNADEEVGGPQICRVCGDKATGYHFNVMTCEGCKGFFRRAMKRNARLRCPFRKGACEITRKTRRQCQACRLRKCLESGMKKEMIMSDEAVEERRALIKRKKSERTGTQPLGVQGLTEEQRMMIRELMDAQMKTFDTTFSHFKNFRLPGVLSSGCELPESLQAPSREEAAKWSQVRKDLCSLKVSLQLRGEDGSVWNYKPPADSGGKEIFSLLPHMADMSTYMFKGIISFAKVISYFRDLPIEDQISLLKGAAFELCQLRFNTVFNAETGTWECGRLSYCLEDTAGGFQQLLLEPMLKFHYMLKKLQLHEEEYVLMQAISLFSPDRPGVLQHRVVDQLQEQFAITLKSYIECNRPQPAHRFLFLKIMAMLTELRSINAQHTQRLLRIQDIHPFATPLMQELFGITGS

Assay [15] has the same target. As to the kind of experiment: Human pregnane X receptor (PXR) activation by small molecules, qHTS assay (AID 1346985). Also: nearly all actives have a fitted effect of over 40% in size. Also: potency is read from the fitted curve at half-maximal effect. The method in brief: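 DPX-2 cells (HepG2 co-transfected with a PXR response element and a CYP3A4-promoter luciferase construct) were seeded at 2,000 per well, rested 5 hr at 37C, then exposed to DMSO-dissolved compounds for 24 hr. Activation was read as luciferase luminescence.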

Values without a mark were called inactive. Inconclusive results are not listed. Active and inactive are the calls of the source. Calls follow the shape of the dose curve; as a rule, active = well fitted curve in the direction sought with a large enough effect in the repeat runs; inconclusive = weak or mixed curves; inactive = no such curve, though single readings can be large; an effect the other way counts as inactive or inconclusive.
% is scaled to controls: 0 for no effect and ±100 for the full control effect.

Cytochrome P450 3A4 (Homo sapiens), sequence (P08684 whole entry, looked up): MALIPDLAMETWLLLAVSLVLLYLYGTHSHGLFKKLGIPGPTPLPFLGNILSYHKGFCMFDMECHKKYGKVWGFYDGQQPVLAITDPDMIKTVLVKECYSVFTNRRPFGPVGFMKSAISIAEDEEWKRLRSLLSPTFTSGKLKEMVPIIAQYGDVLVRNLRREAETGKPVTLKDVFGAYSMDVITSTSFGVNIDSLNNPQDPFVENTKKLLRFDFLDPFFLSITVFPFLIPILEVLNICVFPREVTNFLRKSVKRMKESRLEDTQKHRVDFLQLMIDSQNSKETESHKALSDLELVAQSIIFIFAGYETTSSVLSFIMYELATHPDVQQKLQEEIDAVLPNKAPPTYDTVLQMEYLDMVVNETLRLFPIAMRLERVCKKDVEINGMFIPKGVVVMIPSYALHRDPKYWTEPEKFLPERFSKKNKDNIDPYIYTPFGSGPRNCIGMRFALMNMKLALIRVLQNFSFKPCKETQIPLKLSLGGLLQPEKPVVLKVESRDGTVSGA
Voltage-gated inwardly rectifying potassium channel KCNH2 (Homo sapiens), sequence (Q12809 whole entry, looked up): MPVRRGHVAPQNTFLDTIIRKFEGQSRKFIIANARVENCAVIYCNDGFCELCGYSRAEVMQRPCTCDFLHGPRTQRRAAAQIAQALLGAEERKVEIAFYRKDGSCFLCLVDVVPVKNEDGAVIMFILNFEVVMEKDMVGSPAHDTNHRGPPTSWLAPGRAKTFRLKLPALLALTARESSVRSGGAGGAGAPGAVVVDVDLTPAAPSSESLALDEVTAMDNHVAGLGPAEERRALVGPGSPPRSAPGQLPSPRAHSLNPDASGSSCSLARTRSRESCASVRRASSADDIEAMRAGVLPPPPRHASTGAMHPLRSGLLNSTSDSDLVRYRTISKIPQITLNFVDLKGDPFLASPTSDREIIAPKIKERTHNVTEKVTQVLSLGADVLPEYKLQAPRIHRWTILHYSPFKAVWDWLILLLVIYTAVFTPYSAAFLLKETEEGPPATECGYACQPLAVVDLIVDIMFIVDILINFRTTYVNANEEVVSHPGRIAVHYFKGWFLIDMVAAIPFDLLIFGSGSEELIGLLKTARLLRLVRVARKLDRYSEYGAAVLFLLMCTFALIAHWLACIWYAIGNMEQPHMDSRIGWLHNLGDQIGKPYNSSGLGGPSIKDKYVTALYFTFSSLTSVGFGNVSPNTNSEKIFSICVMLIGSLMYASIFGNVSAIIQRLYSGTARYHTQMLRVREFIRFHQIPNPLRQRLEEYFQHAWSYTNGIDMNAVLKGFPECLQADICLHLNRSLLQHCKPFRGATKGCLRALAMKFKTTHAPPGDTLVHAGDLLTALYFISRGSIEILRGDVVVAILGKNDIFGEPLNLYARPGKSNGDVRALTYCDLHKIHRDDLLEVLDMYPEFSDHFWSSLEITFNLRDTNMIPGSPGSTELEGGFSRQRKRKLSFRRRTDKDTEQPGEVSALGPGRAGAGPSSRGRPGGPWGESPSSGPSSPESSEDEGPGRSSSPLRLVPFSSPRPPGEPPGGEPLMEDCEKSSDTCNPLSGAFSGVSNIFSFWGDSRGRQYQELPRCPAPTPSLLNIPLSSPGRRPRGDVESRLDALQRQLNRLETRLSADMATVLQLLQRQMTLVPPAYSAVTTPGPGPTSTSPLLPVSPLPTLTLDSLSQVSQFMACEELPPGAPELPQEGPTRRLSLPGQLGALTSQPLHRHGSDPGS
Cytochrome P450 2C9 (Homo sapiens), sequence (P11712 whole entry, looked up): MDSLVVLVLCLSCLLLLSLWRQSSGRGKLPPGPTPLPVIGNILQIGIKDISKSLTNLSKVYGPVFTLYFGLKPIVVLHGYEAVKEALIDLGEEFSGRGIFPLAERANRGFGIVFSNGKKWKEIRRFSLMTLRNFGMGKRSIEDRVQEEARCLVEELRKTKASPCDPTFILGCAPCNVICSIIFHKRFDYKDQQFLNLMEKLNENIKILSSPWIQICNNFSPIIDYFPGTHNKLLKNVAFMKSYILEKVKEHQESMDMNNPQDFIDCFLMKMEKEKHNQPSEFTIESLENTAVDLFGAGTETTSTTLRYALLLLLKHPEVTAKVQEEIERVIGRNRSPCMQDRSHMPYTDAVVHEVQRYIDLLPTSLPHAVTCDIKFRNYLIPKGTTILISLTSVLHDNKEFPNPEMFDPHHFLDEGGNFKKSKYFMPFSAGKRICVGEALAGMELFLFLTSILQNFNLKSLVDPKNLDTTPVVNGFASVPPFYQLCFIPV
Cytochrome P450 2C19 (Homo sapiens), sequence (P33261 whole entry, looked up): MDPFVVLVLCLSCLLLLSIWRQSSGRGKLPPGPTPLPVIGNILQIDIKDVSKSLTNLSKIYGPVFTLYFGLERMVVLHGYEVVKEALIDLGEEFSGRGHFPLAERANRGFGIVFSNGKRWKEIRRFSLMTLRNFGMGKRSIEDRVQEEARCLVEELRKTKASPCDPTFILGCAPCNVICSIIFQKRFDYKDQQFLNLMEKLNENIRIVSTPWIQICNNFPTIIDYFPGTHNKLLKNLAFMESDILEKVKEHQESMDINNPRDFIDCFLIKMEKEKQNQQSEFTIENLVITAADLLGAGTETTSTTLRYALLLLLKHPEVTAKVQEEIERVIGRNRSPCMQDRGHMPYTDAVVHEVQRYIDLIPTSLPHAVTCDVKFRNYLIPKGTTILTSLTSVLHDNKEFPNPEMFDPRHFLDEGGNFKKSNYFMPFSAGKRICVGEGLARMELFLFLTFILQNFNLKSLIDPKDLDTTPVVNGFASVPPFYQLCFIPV
Nuclear receptor subfamily 1 group I member 2 (Rattus norvegicus), sequence (Q9R1A7 whole entry, looked up): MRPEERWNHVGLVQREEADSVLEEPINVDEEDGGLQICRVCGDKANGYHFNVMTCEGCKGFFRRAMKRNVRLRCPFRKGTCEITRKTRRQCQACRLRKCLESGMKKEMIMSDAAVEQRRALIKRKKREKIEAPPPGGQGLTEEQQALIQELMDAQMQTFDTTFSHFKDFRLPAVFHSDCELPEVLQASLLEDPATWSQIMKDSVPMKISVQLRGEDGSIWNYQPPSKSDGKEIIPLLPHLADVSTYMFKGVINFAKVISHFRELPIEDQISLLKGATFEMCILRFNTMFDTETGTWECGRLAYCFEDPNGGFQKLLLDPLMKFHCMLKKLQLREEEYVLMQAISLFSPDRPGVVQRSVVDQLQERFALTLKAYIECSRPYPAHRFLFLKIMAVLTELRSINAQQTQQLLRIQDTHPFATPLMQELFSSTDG

For the molecule `COc1ccc(NC(C)=O)cc1`, the Potency entry in assay [1], in assay [3], in assay [5], in [7], in [8] and in assay [10] was “inactive” each time. Moreover, the Potency result in [11] is “inactive”. Further, the result in [2] and in [4] was inactive. The Potency is 41 µM (active) in [6] and 36.5 µM (active) in [9].
Turning to `CNc1ncnc2nc[nH]c12`, the Potency entry in assay [1], in [3], in assay [6], in assay [7], in [8] and in assay [10] was “inactive” in each case. The Potency result in assay [11] was “inactive”. Also, the molecule was called inactive in [2] and in assay [4]. In [5], the Potency was 9.86 µM (active).
For the molecule `COC(=O)CCCC(=O)O`, the Potency entry in assay [1], in [3], in assay [5], in assay [6], in assay [7] and in assay [8] was “inactive” throughout. For the same molecule, the Potency result in assay [9], in [10] and in assay [11] was “inactive” in each case. Also, the molecule was called inactive in assay [2] and in [4].
Turning to `C=C(C)C(=O)NCCC[N+](C)(C)C`, the Potency result in [1], in assay [3], in assay [5], in [6], in [8] and in assay [10] was “inactive” in each case. In addition, the Potency result in [11] is “inactive”. The molecule was called inactive in [2] and in assay [4].
In the case of `CCCC(=O)O[C@]1(C(=O)CCl)[C@@H](C)C[C@H]2[C@@H]3CCC4=CC(=O)C=C[C@]4(C)[C@@]3(F)C(=O)C[C@@]21C`, the Potency result in [1] and in assay [9] was “inactive” throughout. The molecule was called inactive in assay [2], in [12] and in [4]. In addition, the Potency in assay [5] was 2.11 µM (active); in [13] it was 1 µM (active); in assay [14], 0.631 µM (active); in [15] it was 11.2 µM (active); in assay [6], 11 µM (active); in assay [7] it was 7.76 µM (active).
Consider `CCC(C)(C)C1CCC(OC)CC1` (centres undefined), for which the Potency result in assay [1], in assay [3], in [9], in assay [10] and in assay [11] was “inactive” in each case. Moreover, the molecule was classed as inactive in [2] and in assay [12]. Moreover, the Potency in assay [5] was 30.6 µM (active).
Consider `O=C(O)c1ccccc1S`, for which the Potency entry in [1], in assay [3], in assay [5], in assay [7], in [10] and in assay [11] was “inactive” each time. The molecule was classed as inactive in assay [2] and in assay [4].
For `COC(=O)c1ccc(C(=O)OC)c(C(=O)OC)c1`, the Potency entry in assay [1], in assay [3], in [5], in assay [6], in assay [10] and in assay [11] was “inactive” in each case. The molecule was called inactive in assay [2] and in [12]. Moreover, the Potency is 39.9 µM (active) in [7] and 7.96 µM (active) in assay [9].
As for `O=C(O)CCNC(=O)c1ccc(N=Nc2ccc(O)c(C(=O)O)c2)cc1`, the Potency result in assay [1], in assay [5], in assay [14], in assay [15], in assay [6] and in [7] was “inactive” throughout. The Potency result in assay [10] and in [11] was “inactive” each time. The call in assay [2] and in assay [12] was inactive. The max activation in assay [13] is -1.98%.
As for `CN(C)C(=O)C(CCN1CCC(O)(c2ccc(Cl)cc2)CC1)(c1ccccc1)c1ccccc1`, the Potency in [1] is 23.7 µM (active). For the same molecule, the call in [12] was inactive. The Potency entry in assay [5] and in assay [11] was “inactive” throughout.
For the molecule `CCCCCCCCCCCCI`, the Potency result in [1], in assay [3], in [5], in [6] and in [11] was “inactive” throughout. In addition, the call in [2] and in assay [12] was inactive.
With `O=[N+]([O-])c1ccc(Oc2ccc([N+](=O)[O-])cc2)cc1`, the Potency result in [1], in assay [3], in [5], in assay [6], in assay [9] and in assay [11] was “inactive” throughout. Besides, the outcome in [2] and in assay [4] was inactive. In addition, the Potency was 1.82 µM (active) in assay [7] and 39.8 µM (active) in assay [10].
For `CCCCCCCCN(C)CCCCCCCC`, the Potency result in [1], in [3], in assay [5], in assay [7] and in assay [11] was “inactive” throughout. The call in [2] and in assay [12] was inactive. Moreover, the Potency in [6] is 64 µM (active); in [10], 1.57 µM (active).
